Assay [1] relates to XIP peptide (Xip251-270) binding. In words: XIP fragment 251-270 binding compounds – biochemical, small-molecule microarray, fluorescence 635/667 nm, 0.1 µg/mL protein, primary screen (AID 1182). The note with it: fluorescent protein binding, 635 nm, higher = more signal, called active from +8 up or from −8 down.
For assay [2], the system named is XIP peptide (Xip251-270). In words: compounds binding XIP fragment 251-270 – biochemical, small-molecule microarray, fluorescence 635/667 nm, 0.5 µg/mL protein, primary screen (AID 1183). To be noted: fluorescence 635 nm, higher = more signal.
A short description of assay [3]: blood-stage malaria parasite viability loss – strain 3D7, DAPI fluorescence, 100 nL, primary screen (AID 1184).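 Also: parasites grown inside human red blood cells in medium with human serum.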 To be noted: P. falciparum 3D7 growth, 3 d, higher = more signal.
Assay [4] has as its target Homeobox protein Hox-A13 (Mus musculus) (UniProt Q62424). In words: disruptors of Hoxa13 oligonucleotide interaction – biochemical, fluorescence polarization, labeled oligonucleotide, primary screen (AID 1185). The note with it: Hoxa13:DNA binding, 15 min, higher = more signal, called active from +8 up or from −8 down. (In general: In fluorescence polarisation assays a small probe gives low polarisation when free and higher when bound to something large.)

Calls of active or inactive are those of the source.

Homeobox protein Hox-A13 (Mus musculus), sequence (Q62424 whole entry, looked up): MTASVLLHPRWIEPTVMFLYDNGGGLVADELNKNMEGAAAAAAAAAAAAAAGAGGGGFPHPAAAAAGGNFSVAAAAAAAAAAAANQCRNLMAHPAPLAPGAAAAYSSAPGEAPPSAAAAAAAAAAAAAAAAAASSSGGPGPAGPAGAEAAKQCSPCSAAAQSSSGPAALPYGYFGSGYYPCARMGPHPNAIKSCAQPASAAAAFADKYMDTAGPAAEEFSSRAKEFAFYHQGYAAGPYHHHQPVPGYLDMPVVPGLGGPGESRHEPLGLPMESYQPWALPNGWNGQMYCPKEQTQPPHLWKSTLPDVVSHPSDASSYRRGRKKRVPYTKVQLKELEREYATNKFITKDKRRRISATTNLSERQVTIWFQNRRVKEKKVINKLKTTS

For `CCOC(=O)CCN1C(=O)[C@H]2[C@H]3[C@H](O)[C@H](O)CC(=NOCC=C(C)CCC=C(C)C)[C@H]3CC[C@H]2C1=O`, the composite z-score was -0.322 (inactive) in assay [1] and -0.206 in assay [2]. For the same compound, the values for the z-score in assay [3] and in assay [4] were 0.241 and 0.765 (inactive), respectively.

As to `CCOC(=O)[C@H](Cc1ccccc1)NC(=O)CCC1CC(OC(=O)NCc2cccc3ccccc23)CC2(CCCC(COC(=O)NCC3CCCCC3)O2)O1` (some centres not stated), the composite z-score in assay [1] is 1.98 (inactive); in assay [2], 0.357. Also, the z-score in assay [3] is -1.69; in assay [4] it was -3.1 (inactive).

For the compound `COC(=O)[C@H](C)NC(=O)CCC1CC(OC(=O)NCc2cccc3ccccc23)CC2(CCCC(COC(=O)NCCc3ccccc3OC)O2)O1` (some centres not stated), the composite z-score in assay [1] was -0.0645 (inactive); in assay [2] it was 0.384. The z-score in assay [3] is -1.47; in assay [4], -4.27 (inactive).

For `COC(=O)[C@@H]1CC[C@H](C)[C@@H](c2ccc(Br)cc2)N1C[C@H](O)CN=[N+]=[N-]`, the composite z-score in assay [1] was 1.12 (inactive); in assay [2], -0.135. Also, the z-score is -0.637 in assay [3] and -2.93 (inactive) in assay [4].

With `CC(C)=NOC(C)CN1CCCCc2nc(C)c(C)cc21` (configuration not stated), the composite z-score in assay [1] is -0.203 (inactive); in assay [2], 0.208. Moreover, the z-score in assay [3] was 1.35; in assay [4], -1.28 (inactive).

Regarding `O=C1[C@H]2[C@H]3[C@H](O)[C@H](O)CC(=NOC[C@@H](O)COCc4ccco4)[C@@H]3CC[C@H]2C(=O)N1Cc1ccc2c(c1)OCO2`, the results for the composite z-score in assay [1] and in assay [2] were -0.0588 (inactive) and 0.265, respectively. In addition, the z-score in assay [3] is 1.15; in assay [4], 0.263 (inactive).

Consider `CC(CCN1CCc2nc(-c3ccccc3)c(-c3ccccc3)cc2C1)=NO[C@H](C)c1cn([C@H](CO)Cc2ccccc2)nn1`, for which the composite z-score in assay [1] was 0.899 (inactive); in assay [2] it was 0.529. Besides, the z-score in assay [3] was -0.618; in assay [4] it was -5.22 (inactive).

`CC(C)[C@@H](OCc1ccccc1)[C@H](C)C=NOC[C@@H](O)[C@H]1O[C@@H]2OC(C)(C)O[C@@H]2[C@H]1O`: the composite z-score was -0.12 (inactive) in assay [1] and 0.258 in assay [2]. The z-score was -0.489 in assay [3] and -1.24 (inactive) in assay [4].

With `C=C(C)C(=O)OC[C@H]1CN2[C@@H](CC[C@@H](C)[C@@H]2c2ccc(Br)cc2)C(=O)O1`, the composite z-score in assay [1] is 0.414 (inactive); in assay [2], -0.102. For the same compound, the z-score in assay [3] was 1.05; in assay [4], -2.2 (inactive).

`Cc1ccc(C(C)C)n1C(=O)OC(C)(C)C`: the composite z-score is -0.488 (inactive) in assay [1] and -0.0079 in assay [2]. The z-score in assay [3] was 0.271; in assay [4], 0.936 (inactive).

Regarding `CC(C)C(=O)N[C@H]1CCCN1C(=O)C=Cc1ccccc1`, the composite z-score in assay [1] was 0.934 (inactive); in assay [2], -0.168. For the same compound, the z-score in assay [3] is -0.64; in assay [4] it was -2.18 (inactive).

In the case of `CC(CCN1CCCc2nc(C)c(C)cc21)=NO[C@@H](C)c1cn([C@H](CO)Cc2ccccc2)nn1`, the composite z-score in assay [1] is 0.51 (inactive); in assay [2] it was 0.244. Also, the figures for the z-score in assay [3] and in assay [4] were 0.221 and -0.829 (inactive), respectively.

With `C[C@@H]1CC[C@H]2C(=O)O[C@@H](CN=[N+]=[N-])CN2[C@H]1c1ccc(Br)cc1`, the composite z-score is 0.223 (inactive) in assay [1] and 0.688 in assay [2]. Moreover, the z-score is -1.72 in assay [3] and -0.917 (inactive) in assay [4].

For `CCOC(=O)[C@H](CC(C)C)NC(=O)CCC1CC(OC(=O)NCCc2ccc(F)cc2)CC2(CCCC(COC(=O)NCc3cccc4ccccc34)O2)O1` (some centres not stated), the composite z-score in assay [1] is -0.008 (inactive); in assay [2] it was 0.24. Moreover, the values for the z-score in assay [3] and in assay [4] were -1.48 and -5.81 (inactive), respectively.

Consider `COCOc1ccc(Br)cc1C(=O)C=Cc1ccc2c(c1)OCO2`, for which the figures for the composite z-score in assay [1] and in assay [2] were 0.268 (inactive) and 0.627, respectively. Further, the z-score in assay [3] was -1.42; in assay [4], -0.353 (inactive).

Turning to `O=C1[C@H]2CCn3c(=O)n(-c4ccccc4)c(=O)n3[C@H]2[C@H](O)[C@@H]2O[C@H]12`, the composite z-score in assay [1] was -0.0756 (inactive); in assay [2], 0.614. In addition, the z-score in assay [3] was -0.815; in assay [4] it was -0.418 (inactive).

Consider `CON=C[C@@H](OC)[C@H](C)C=CCC(=O)OC`, for which the results for the composite z-score in assay [1] and in assay [2] were -1.44 (inactive) and -0.499, respectively. The z-score was -0.166 in assay [3] and -0.326 (inactive) in assay [4].

Consider `CC(C)CON=C1C[C@@H](O)[C@@H](O)[C@@H]2[C@@H]3C(=O)N(c4ccc(F)cc4F)C(=O)[C@@H]3CC[C@@H]12`, for which the composite z-score is 0.681 (inactive) in assay [1] and 0.218 in assay [2]. For the same compound, the z-score was -1.66 in assay [3] and -0.567 (inactive) in assay [4].

`O=C(NCCC[N+]1=CC=NC1c1ccccc1)N1CCCc2nc(-c3ccc(Br)cc3)ccc21` (configuration not stated): the composite z-score in assay [1] is 0.638 (inactive); in assay [2], 0.0388. The figures for the z-score in assay [3] and in assay [4] were -0.449 and -7.21 (inactive), respectively.

On to `CCOC(=O)[C@H](CC(C)C)NC(=O)CCC1CC(OC(=O)NCc2ccc3c(c2)OCO3)CC2(CCCC(COC(=O)NCCOc3ccccc3)O2)O1` (some centres not stated), for which the composite z-score was 0.24 (inactive) in assay [1] and 0.368 in assay [2]. Besides, the z-score is -1.87 in assay [3] and -6.24 (inactive) in assay [4].

On to `C[C@H]1CC[C@@H](C(=O)O)N[C@@H]1c1cccc(N2CCCC2=O)c1`, for which the results for the composite z-score in assay [1] and in assay [2] were 0.641 (inactive) and -0.397, respectively. Also, the z-score in assay [3] was 0.752; in assay [4], -0.0351 (inactive).

In the case of `O=C1[C@H]2[C@H]3[C@H](O)[C@H](O)CC(=NOC[C@@H](O)COCc4ccco4)[C@@H]3CC[C@H]2C(=O)N1Cc1ccccc1`, the composite z-score in assay [1] is 0.41 (inactive); in assay [2] it was 0.64. Moreover, the z-score in assay [3] is -0.986; in assay [4], -2.98 (inactive).

Regarding `CO[C@H]1COC(=O)CCC[C@H](C)[C@@H](OC)COC(=O)CC=C[C@@H]1C`, the results for the composite z-score in assay [1] and in assay [2] were -0.294 (inactive) and 0.003, respectively. Also, the values for the z-score in assay [3] and in assay [4] were -0.809 and 0.544 (inactive), respectively.

The values are drawn from PubChem BioAssay.
